Experiment [1] is described as follows: qHTS assay to identify small molecule agonists of the peroxisome proliferator-activated receptor delta (PPARd) signaling pathway - cell viability counter screen (AID 743211). Also: nearly all actives have a fitted effect of over 55% in size. In a few lines: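 PPARd-bla HEK293H cells (UAS-beta-lactamase reporter) were treated with compounds for 17 h at 37 C. Viability was then read in the same wells by CellTiter-Glo luminescence after 30 min at room temperature.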

For experiment [2], the target named is Peroxisome proliferator-activated receptor delta (Homo sapiens) (UniProt Q03181). In words: qHTS assay to identify small molecule agonists of the peroxisome proliferator-activated receptor delta (PPARd) signaling pathway (AID 743212; calls by dose curve). The procedure, abridged: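 Beta-lactamase reporter read by fluorescence (LiveBLAzer B/G FRET, 2 h, room temperature). Test agents, in DMSO, incubated at 37 C with PPARd-bla HEK293H cells.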
(In qHTS, concentration-response curves come from the screen itself.)

Experiment [3] is described as follows: qHTS assay to identify small molecule antagonists of the peroxisome proliferator-activated receptor delta (PPARd) signaling pathway - cell viability counter screen (AID 743213). Also: nearly all actives have a fitted effect of over 50% in size. In a few lines:
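HEK293H cells with the PPARd UAS-bla reporter, co-treated 17 h at 37 C with compounds and L165041 (300 nM final), were lysed with CellTiter-Glo. Luminescence indicated viable cell content.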

In experiment [4] the target is Peroxisome proliferator-activated receptor delta (Homo sapiens) (UniProt Q03181). The experiment in a line: qHTS assay to identify small molecule antagonists of the peroxisome proliferator-activated receptor delta (PPARd) signaling pathway (AID 743215; active = well fitted inhibition curve with a large enough effect in the signal ratio in the repeat runs, not every such curve was filed as active; the % refers to the signal ratio;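 also: cells stimulated with agonist L165041 at 300 nM final during compound exposure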; also: potency is read from the fitted curve at half-maximal effect). In a few lines:
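Agonist L165041 (300 nM final) added with compound to PPARd-bla HEK293H UAS-bla reporter cells; 17 h incubation at 37 C. Read-out: LiveBLAzer FRET substrate, 2 h at room temperature, fluorescence intensity.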

Experiment [5] is described as follows: qHTS assay to identify small molecule agonists of the farnesoid-X-receptor (FXR) signaling pathway - cell viability counter screen (AID 743218). Also: nearly all actives have a fitted effect of over 45% in size. In a few lines: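 Viability counter screen in the same wells: CellTiter-Glo luminescence, 30 min room-temperature incubation, measured after the beta-lactamase read. Cells were GeneBLAzer FXR-UAS-bla HEK 293T, compound-treated 16 h at 37C.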

A short description of experiment [6]: qHTS assay to identify small molecule antagonists of the farnesoid-X-receptor (FXR) signaling pathway - cell viability counter screen (AID 743221; active = well fitted cell-killing curve with a large enough effect in the repeat runs, not every such curve was filed as active; also: nearly all actives have a fitted effect of over 50% in size). In a few lines:
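FXR-UAS-bla HEK 293T cells were treated with test compounds plus chenodeoxycholic acid (50 uM final) for 16 h at 37 C. Cell viability in the same wells was then read as CellTiter-Glo luminescence after 30 min at room temperature.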

Experiment [7] has as its target Bile acid receptor (Homo sapiens) (UniProt Q96RI1). In words: qHTS assay to identify small molecule antagonists of the farnesoid-X-receptor (FXR) signaling pathway (AID 743217; active = well fitted inhibition curve with a large enough effect in the signal ratio in the repeat runs, not every such curve was filed as active; the % refers to the signal ratio). In a few lines:
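Antagonist mode: chenodeoxycholic acid at 50 uM final stimulates a UAS-driven beta-lactamase reporter in HEK 293T FXR-bla cells during 16 h, 37C compound exposure. Read-out is FRET substrate fluorescence after 2 h at room temperature.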

For experiment [8] the target is unchanged. In words: qHTS assay to identify small molecule agonists of the farnesoid-X-receptor (FXR) signaling pathway (AID 743220; active = well fitted activation curve with a large enough effect in the signal ratio in the repeat runs, not every such curve was filed as active; the % refers to the signal ratio). In a few lines: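 FXR-UAS-bla HEK 293T cells carrying a UAS-driven beta-lactamase reporter were plated for 5 h at 37C/5% CO2, then exposed to DMSO-dissolved Tox21 10K compounds for 16 h at 37C. A LiveBLAzer B/G FRET substrate was loaded for 2 h at room temperature before fluorescence reading.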

The target of experiment [9] is Vitamin D3 receptor (Homo sapiens) (UniProt P11473). The experiment in a line: qHTS assay to identify small molecule agonists of the vitamin D receptor (VDR) signaling pathway (AID 743222; calls by dose curve). The procedure, abridged:
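Agonist mode, beta-lactamase reporter: fluorescence from LiveBLAzer B/G FRET substrate (2 h, room temperature) read after 16 h compound treatment at 37 C of VDR-bla cells, which were pre-incubated 4 h after seeding.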

The target is the same in experiment [10]. The experiment in a line: qHTS assay to identify small molecule antagonists of the vitamin D receptor (VDR) signaling pathway (AID 743223; active = well fitted inhibition curve with a large enough effect in the signal ratio in the repeat runs, not every such curve was filed as active; the % refers to the signal ratio). The procedure, abridged:
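VDR-bla cells were plated, incubated 4 h at 37C, then given compound and 1alpha,25-dihydroxyvitamin D3 (3 nM final). After 16 h at 37C, LiveBLAzer B/G FRET substrate was added for 2 h at room temperature and fluorescence read.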

Records with an inconclusive call do not appear. A structure can be active in one record and inactive in another. Active and inactive are the calls of the source. Unless noted, calls follow the shape of the dose curve; as a rule, active = well fitted curve in the direction sought with a large enough effect in the repeat runs; inconclusive = weak or mixed curves; inactive = no such curve, though single readings can be large; an effect the other way counts as inactive or inconclusive.

Vitamin D3 receptor (Homo sapiens), sequence (P11473 whole entry, looked up): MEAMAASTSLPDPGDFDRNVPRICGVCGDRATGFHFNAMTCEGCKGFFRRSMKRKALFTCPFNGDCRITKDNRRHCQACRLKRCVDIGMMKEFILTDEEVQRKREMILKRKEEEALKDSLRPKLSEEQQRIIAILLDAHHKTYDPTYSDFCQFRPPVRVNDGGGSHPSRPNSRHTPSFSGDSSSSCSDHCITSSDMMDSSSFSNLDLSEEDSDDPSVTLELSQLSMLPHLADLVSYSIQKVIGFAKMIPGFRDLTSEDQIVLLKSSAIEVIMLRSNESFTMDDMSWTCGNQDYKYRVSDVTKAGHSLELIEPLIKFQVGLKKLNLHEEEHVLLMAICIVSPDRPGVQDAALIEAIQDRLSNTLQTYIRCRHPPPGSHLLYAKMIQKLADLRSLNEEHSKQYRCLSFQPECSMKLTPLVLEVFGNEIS
Peroxisome proliferator-activated receptor delta (Homo sapiens), sequence (Q03181 whole entry, looked up): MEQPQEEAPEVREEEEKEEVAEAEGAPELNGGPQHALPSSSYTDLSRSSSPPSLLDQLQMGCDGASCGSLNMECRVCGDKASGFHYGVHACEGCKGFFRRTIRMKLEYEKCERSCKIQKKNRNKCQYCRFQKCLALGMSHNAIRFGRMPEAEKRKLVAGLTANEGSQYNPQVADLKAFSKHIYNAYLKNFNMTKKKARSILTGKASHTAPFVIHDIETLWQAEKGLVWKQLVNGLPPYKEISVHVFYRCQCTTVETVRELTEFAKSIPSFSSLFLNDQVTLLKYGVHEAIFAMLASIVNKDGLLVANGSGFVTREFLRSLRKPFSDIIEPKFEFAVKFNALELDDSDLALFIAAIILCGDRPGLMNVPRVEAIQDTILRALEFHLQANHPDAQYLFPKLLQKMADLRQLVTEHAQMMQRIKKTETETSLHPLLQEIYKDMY
Bile acid receptor (Homo sapiens), sequence (Q96RI1 whole entry, looked up): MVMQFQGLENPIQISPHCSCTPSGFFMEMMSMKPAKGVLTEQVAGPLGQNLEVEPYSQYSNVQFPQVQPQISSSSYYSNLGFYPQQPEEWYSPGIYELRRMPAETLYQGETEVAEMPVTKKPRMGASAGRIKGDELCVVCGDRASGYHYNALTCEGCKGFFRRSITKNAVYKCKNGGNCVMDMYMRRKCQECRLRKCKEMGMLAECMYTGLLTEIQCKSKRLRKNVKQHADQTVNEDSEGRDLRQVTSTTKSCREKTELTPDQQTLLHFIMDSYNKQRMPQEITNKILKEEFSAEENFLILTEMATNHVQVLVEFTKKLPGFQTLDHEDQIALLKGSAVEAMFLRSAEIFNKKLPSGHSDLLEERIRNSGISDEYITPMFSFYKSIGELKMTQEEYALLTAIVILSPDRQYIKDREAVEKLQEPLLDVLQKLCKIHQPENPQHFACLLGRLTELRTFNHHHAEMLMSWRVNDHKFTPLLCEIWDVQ

For `CC(C)C#N`, the compound was classed as inactive in [1], in experiment [2], in [3], in experiment [5] and in [6]. Further, in experiment [4], the Potency result was “inactive”.
Consider `CCOP(=S)(OCC)SCCSCC`, for which the outcome in [1], in experiment [2], in experiment [3], in experiment [5] and in experiment [6] was inactive. Moreover, the Potency result in experiment [4] is “inactive”.
Turning to `CCC[N+](=O)[O-]`, the result in [1], in [2], in [3], in [7], in [5] and in [8] was inactive. Also, the outcome in experiment [6], in experiment [9] and in experiment [10] was inactive. In addition, the Potency result in experiment [4] was “inactive”.
Take `CN(N=O)c1ccccc1`: the call in experiment [1], in experiment [2], in experiment [3], in experiment [7], in experiment [5] and in [8] was inactive. The compound was classed as inactive in experiment [6], in [9] and in experiment [10]. The Potency result in [4] is “inactive”.
As for `C[C@]12CC[C@H]3[C@@H](CC[C@@]45O[C@@H]4C(O)=C(C#N)C[C@]35C)[C@@H]1CC[C@@H]2O`, the call in experiment [1], in experiment [2], in experiment [3], in experiment [5], in [6] and in experiment [9] was inactive. Besides, the Potency entry in [4] was “inactive”.
`C#CCN(C)[C@H](C)Cc1ccccc1`: the result in [1], in experiment [2], in [3], in experiment [5], in experiment [6] and in [9] was inactive. Moreover, in [10], the result was inactive. The Potency entry in [4] was “inactive”.
For the compound `COc1ccc2c3c1O[C@H]1[C@@H](O)C=C[C@H]4[C@@H](C2)N(C)CC[C@@]341`, the compound was classed as inactive in experiment [1], in experiment [2], in [3], in experiment [7], in experiment [5] and in experiment [8]. For the same compound, the compound was called inactive in [6], in experiment [9] and in [10]. The Potency in experiment [4] was 42.6 µM (active).
In the case of `CCCCCCCCCl`, the result in experiment [1], in experiment [2], in experiment [3], in experiment [7], in [5] and in experiment [8] was inactive. For the same compound, the outcome in [6], in experiment [9] and in experiment [10] was inactive. Further, the Potency result in experiment [4] is “inactive”.
In the case of `c1cc2c3c(cccc3c1)CC2`, the compound was called inactive in experiment [1], in experiment [2], in experiment [3], in experiment [5] and in [6]. Further, in [4], the Potency entry was “inactive”.
Turning to `CCNc1nc(NC(C)(C)C)nc(SC)n1`, the compound was called inactive in [1], in experiment [2], in experiment [3], in experiment [7], in [5] and in experiment [8]. The call in experiment [9] and in experiment [10] was inactive. Further, in experiment [4], the Potency entry is “inactive”.
Take `CN(C)[C@@H]1C(=O)C(C(N)=O)=C(O)[C@@]2(O)C(=O)C3=C(O)c4c(O)cccc4[C@@](C)(O)[C@H]3C[C@@H]12`: the result in experiment [1], in [2], in experiment [3], in [5] and in experiment [8] was inactive. In experiment [4], the Potency result is “inactive”.
Turning to `OC(O)C(Cl)(Cl)Cl`, the outcome in experiment [1], in experiment [2], in experiment [3], in experiment [7], in experiment [5] and in experiment [8] was inactive. Moreover, in experiment [4], the Potency entry was “inactive”.
`ClCCBr`: the compound was classed as inactive in experiment [1], in experiment [2], in experiment [3] and in experiment [5]. Moreover, the Potency result in [4] is “inactive”.
In the case of `O=[N+]([O-])c1ccc([As](=O)(O)O)cc1`, the call in [1], in experiment [2], in [3], in experiment [5], in experiment [6] and in [9] was inactive. Further, the result in [10] was inactive. The Potency result in experiment [4] is “inactive”.
On to `C=CC(N)=O`, for which the call in experiment [1], in experiment [2], in experiment [3], in experiment [5], in experiment [9] and in [10] was inactive. For the same compound, in experiment [4], the Potency entry is “inactive”.
Consider `CC(NC(C)(C)C)C(=O)c1cccc(Cl)c1` (stereo unspecified), for which the result in experiment [1], in experiment [3], in [5], in experiment [6], in [9] and in experiment [10] was inactive.
With `OCCN(CCO)CCO`, the compound was called inactive in [1], in [3], in [5] and in [6].
With `O=C(NC(=O)c1c(F)cccc1F)Nc1cc(Cl)c(OC(F)(F)C(F)C(F)(F)F)cc1Cl` (stereo unspecified), the call in experiment [1], in [3], in experiment [7], in experiment [5], in experiment [8] and in [6] was inactive. Further, the compound was classed as inactive in experiment [9] and in [10].
As to `CCNc1nc(NC(C)C)nc(SC)n1`, the outcome in [1], in [2], in experiment [3], in experiment [5], in experiment [9] and in experiment [10] was inactive. Also, in experiment [4], the Potency entry is “inactive”.
In the case of `CC(C)(Cl)Cl`, the compound was classed as inactive in experiment [1], in [2], in experiment [3], in experiment [5], in experiment [9] and in experiment [10]. In experiment [4], the Potency result is “inactive”.
Consider `BrCCBr`, for which the compound was called inactive in experiment [1], in experiment [2], in [3], in [5], in [6] and in experiment [9]. Also, in experiment [10], the compound was classed as inactive. In addition, the Potency result in [4] was “inactive”.
For `Clc1cccc(Cl)c1Cl`, the outcome in experiment [1], in experiment [2], in experiment [3], in experiment [5], in experiment [6] and in experiment [9] was inactive. Further, the outcome in experiment [10] was inactive. Further, in experiment [4], the Potency entry is “inactive”.
Take `O=C1CCCN1`: the compound was classed as inactive in experiment [2], in [3], in experiment [7], in [5], in [8] and in [6]. For the same compound, the Potency entry in experiment [4] is “inactive”.
As to `CCc1cccc(C)c1N(C(=O)CCl)C(C)COC` (stereo unspecified), the outcome in experiment [1], in experiment [3], in [5], in experiment [6], in [9] and in [10] was inactive.
Consider `[O-][Cl+2]([O-])O`, for which the call in experiment [1], in experiment [3], in experiment [7], in experiment [5], in [8] and in [9] was inactive. The compound was classed as inactive in [10].
As for `CC(=O)C=C(C)C`, the result in [1], in experiment [3], in [5], in experiment [9] and in experiment [10] was inactive.
As for `Cc1[nH]c(=O)n(C(C)(C)C)c(=O)c1Cl`, the result in experiment [1], in [3], in [7], in [5] and in experiment [8] was inactive.
Take `CC(C#N)CCC#N` (stereo unspecified): the compound was called inactive in experiment [1], in [2], in experiment [3], in experiment [5], in [6] and in [9]. In addition, the result in experiment [10] was inactive. The Potency entry in [4] is “inactive”.

The record behind these values is PubChem BioAssay (Tox21).
